Screening results deposited in PubChem by several laboratories.
CYP2C9 inh = blockers of cytochrome P450 2C9 activity – biochemical, luminescence, ADME assay, primary screen. CYP2C9 Supersomes, luciferin-H conversion. inhibition, % at 5 µM. 96,000 tested, 20% active. AID 777, 2007;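 active means blocking of liver enzyme CYP2C9 beyond about 50% at 5 µM, limit read from the data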
Target sequence (P11712 whole entry, looked up): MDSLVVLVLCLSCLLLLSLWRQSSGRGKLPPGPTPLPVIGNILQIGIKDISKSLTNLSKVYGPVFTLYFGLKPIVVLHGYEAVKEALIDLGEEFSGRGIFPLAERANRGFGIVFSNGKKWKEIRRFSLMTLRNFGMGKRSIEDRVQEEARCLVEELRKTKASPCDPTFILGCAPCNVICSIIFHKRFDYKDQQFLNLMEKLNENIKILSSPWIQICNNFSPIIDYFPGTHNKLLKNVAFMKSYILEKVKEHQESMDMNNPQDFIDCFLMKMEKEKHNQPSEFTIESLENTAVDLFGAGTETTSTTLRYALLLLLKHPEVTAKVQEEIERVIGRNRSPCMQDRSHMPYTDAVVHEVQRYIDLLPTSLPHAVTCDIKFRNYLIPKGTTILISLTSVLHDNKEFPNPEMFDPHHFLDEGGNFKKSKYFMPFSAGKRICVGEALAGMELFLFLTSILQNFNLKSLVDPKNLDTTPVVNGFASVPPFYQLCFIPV
CYP2C19 act = human CYP2C19 activators, primary screen, biochemical, luminescence; AID 1025, 2008; recombinant CYP2C19, luciferin-H EGE luminescence; active compounds read high; 0 = fully inhibited enzyme, 1 = untreated enzyme; activation factor at 5 µM; Cytochrome P450 2C19 (Homo sapiens), P33261; 96,000 tested, under 10 active;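 active means activation factor of at least 2 at 5 µM in the primary screen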;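 further: 0 = wells with 2.5 mM tranylcypromine and 1 = vehicle-only wells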
CYP2C19 inh = blockers of cytochrome P450 2C19 activity – biochemical, luminescence, ADME assay, primary screen. 96,000 tested, 21% active. CYP2C19 Supersomes, luciferin-H EGE luminescence, 30 min. AID 778, 2007. P33261. inhibition, % at 5 µM;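 active means CYP2C19 inhibition above a set limit at 5 µM in the primary screen, cut at about 50% in these data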;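 further: plate controls were negative control wells for no effect and 2.5 mM tranylcypromine positive control for full effect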
CYP2C9 act = human CYP2C9 activators, primary screen, biochemical, luminescence | activation factor at 5 µM | AID 1024, 2008 | 96,000 tested, 1.4% active | recombinant CYP2C9, luciferin-H conversion; active compounds read high; factor 1 = untreated enzyme, 0 = blocked | Cytochrome P450 2C9 (Homo sapiens), P11712;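 active means activation factor of 2 or more for CYP2C9 at a 5 µM dose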;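 further: 0 = sulfaphenazole-blocked wells and 1 = vehicle-only wells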
MRP resist rev = reversal of MRP1-mediated doxorubicin resistance, primary screen, H69AR cells, doxorubicin co-treatment; H69AR cells + 2 uM doxorubicin, CellTiter-Glo, 72 h; differential viability (reversal), % at 10 µM; 85,000 tested, 0.04% active;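 active means viability drop by adding the cancer drug above about 55%, with treated viability meeting a 40% cutoff, limit read from the data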;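 further: viability without doxorubicin minus viability with 2 µM doxorubicin for each compound; larger differential means the compound sensitizes cells more to doxorubicin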
MRP1 act = H69AR viability gain despite doxorubicin, primary screen, MRP-1 activator project, H69AR cells, CellTiter-Glo; viability rescue; viability increase, % at 10 µM; 140,000 tested, 0.61% active;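 active means viability gain under doxorubicin at or above a set limit, the compound median plus 3 SD, cut at about 4.7% in these data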;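 further: MRP-1 overexpressing cells given doxorubicin 25 µM after compound pretreatment; 18-22 h compound pretreatment then 72 h with doxorubicin before readout; 0% = doxorubicin-only wells and 100% = vehicle-treated cells without doxorubicin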
* hit, by the source's call; · = not tested or not shown. Compounds with a hit are over-represented: about 21% of the library has one in this group of screens.

SMILES | CYP2C9 inh | CYP2C19 act | CYP2C19 inh | CYP2C9 act | MRP resist rev | MRP1 act
O=C(Nc1cccc2cccc(NC(=O)c3ccco3)c12)c1ccco1 | -3.7 | 0.3 | 69.4* | 1 | -5.3 | -1.1
O=C(CCCn1c(=S)[nH]c2ccccc2c1=O)N1CCCCC1 | 34.5 | 0.2 | 81.4* | 0.7 | 8.3 | -1.5
CC(NC(=S)Nc1c(Br)cccc1OC(F)F)C(C)(C)C (centres undefined) | · | · | · | · | · | -3.7
Cc1cccc(CN(C)CCc2ccccn2)c1 | -5.4 | 0.8 | 20.9 | 1.1 | 8.0 | -2.1
COCCNC(=O)CN(C(=O)CCC(=O)Nc1ccccn1)c1ccc(F)c(Cl)c1 | 18.3 | 0.7 | 30.4 | 0.8 | 17.6 | 1.2
CCCCOc1ccc(Cc2n[nH]c(=S)n2N)cc1 | · | · | · | · | · | -2.5
O=C(O)Cn1ncc2c1-c1ccoc1CC2 | -6.4 | 1.2 | -18.7 | 1.1 | 3.9 | -1.4
Cc1cc(NC(=O)c2cccc(S(=O)(=O)N3CCCCCC3)c2)n(-c2ccccn2)n1 | 29.0 | 0.7 | 26.3 | 0.7 | 26.2 | -3.9
COc1cccc(CNCc2ccc(SC)cc2)c1OC | 15.6 | 0 | 100.3* | 0.8 | · | -0.9
COc1cc(OC)cc(-n2nc(C(=O)N3CC(C)CC(C)C3)c3ccccc3c2=O)c1 (centres undefined) | · | · | · | · | -2.5 | -1.2
CC1CCc2c(sc(NC(=O)CSc3ncnc4c3cnn4-c3ccccc3Cl)c2C#N)C1 (centres undefined) | 71.8* | 0.7 | 26.6 | 0.3 | 5.6 | 1.4
CC(=O)C1=C(O)C(=O)N(Cc2ccccc2)C1c1ccco1 (centres undefined) | 13.6 | 1 | -2.4 | 0.9 | 5.2 | 0.9
COc1cccc(C(=O)Nc2cccc(C(=O)NCC(C)C)c2)c1 | · | · | · | · | · | -4.0
O=C(NC1CC2CCC1C2)C1COc2ccccc2O1 (centres undefined) | 1.1 | 0.5 | 52.3* | 1 | -1.1 | 0.1
Cc1ccc(NC(=O)CN(c2cc(C)cc(C)c2)S(=O)(=O)c2c(C)noc2C)nc1 | 71.8* | 0.5 | 48.1 | 0.3 | -9.1 | -2.2
CCOC(=O)c1[nH]c(C)c(CN(CCc2ccccc2)S(C)(=O)=O)c1C | 55.7* | 0.7 | 30.8 | 0.4 | -3.5 | -1.6
Cc1ccc(NC(=O)COC(=O)C2CC2C)c(S(=O)(=O)N2CCCCC2)c1 (centres undefined) | 51.1* | 0.3 | 74.2* | 0.5 | 11.9 | -0.9
CC1CCN(C(c2ccc(N(C)C)cc2)c2nnnn2Cc2ccccc2)CC1 (centres undefined) | 6.1 | 0.7 | 34.2 | 0.9 | -21.1 | -3.2
COc1cc2c(cc1OC)CN(Cc1ccc(OC)c(C)c1OC)CC2 | -10.2 | 0.4 | 63.7* | 1.1 | · | -1.1
C=CCSC1=N/C(=C\c2cc(OCC)c(OC(C)=O)c([N+](=O)[O-])c2)C(=O)S1 | · | · | · | · | · | -4.2
Cc1cc(OCC(=O)Nc2ccc(S(=O)(=O)NC3=NCCCCC3)cc2)c(C(C)C)cc1Cl | · | · | · | · | · | -3.0
COC(=O)c1ccc(CSc2nc3c(cnn3-c3ccc(Cl)cc3)c(=O)[nH]2)o1 | 75.9* | 0.1 | 90.0* | 0.2 | 1.4 | -0.3
CC(C)=CCC(C)(C)CNC(=O)NC1CCCCC1 | · | · | · | · | · | 2.6
CCOC(=O)NNC1CC(=O)N(c2ccc(OC)cc2)C1=O (centres undefined) | 6.3 | 1 | -3.2 | 0.9 | · | -2.4
O=C(NCCCN1CCOCC1)c1cc(-c2ccc3c(c2)OCO3)nc2ccccc12 | 54.3* | 0.9 | 12.2 | 0.5 | 11.4 | -1.6
SMILES | CYP2C9 inh | CYP2C19 act | CYP2C19 inh | CYP2C9 act | MRP resist rev | MRP1 act
Cn1c(CCCCCN)nc2ccccc21 | 63.3* | 0.8 | 22.6 | 0.4 | -19.6 | -3.0
Cc1cc2nnc(SC3CCOC3=O)n2c2ccccc12 (centres undefined) | -108.5 | 1 | -0.8 | 2.1* | -6.3 | 0.0
O=S(NCc1ccco1)C12CC3CC(CC(C3)C1)C2 (centres undefined) | · | · | · | · | 7.0 | -4.8
CC(=O)c1ccc(N2CCN(C(=O)c3cc4c(=O)n(C)c5ccccc5c4n3C)CC2)cc1 | · | · | · | · | 7.3 | ·
CCOC(=O)Cc1csc(NC(=O)C2CCCN(S(=O)(=O)c3cnc[nH]3)C2)n1 (centres undefined) | 21.3 | 1 | -0.6 | 0.8 | -12.8 | 0.7
CCn1c(SCC(=O)Nc2cccc(NC(=O)c3ccco3)c2)nnc1-c1cccs1 | 64.7* | 0.4 | 55.6* | 0.4 | -12.4 | -2.5
Fc1ccc(CSc2nncn2NCc2ccc3c(c2)OCO3)cc1 | 82.7* | 0.1 | 92.9* | 0.2 | 2.2 | -0.3
CSc1nc(Cl)cc(N(CCO)CCO)n1 | -31.7 | 1 | -3.5 | 1.3 | · | -2.5
CCOc1cc(C(=O)Nc2ccc(NC(C)=O)cc2)ccc1OCC(=O)N1CCCCC1 | · | · | · | · | · | -2.1
Cc1cc(C(=O)N2CCN(Cc3ccc4c(c3)OCO4)CC2)cs1 | 59.2* | 0 | 96.2* | 0.4 | 11.0 | -1.8
CCC1CCCCN1S(=O)(=O)c1ccc(S(=O)(=O)N(Cc2ccccn2)CC2CCCO2)cc1 (centres undefined) | · | · | · | · | · | -2.9
Cc1ccc(NCc2nnc(SCC(=O)NCCc3ccccc3)n2C)cc1 | 18.9 | 0.8 | 24.2 | 0.8 | 14.3 | 0.1
COC(=O)c1sc(S(=O)(=O)N2CCN(c3ccccc3)CC2)c(C(=O)OC)c1C | 77.8* | 0.1 | 88.6* | 0.2 | -3.4 | -2.9
CCOC(=O)C(CC)n1nc(C)n2c(cc3occc32)c1=O (centres undefined) | 71.2* | 0.9 | 12.3 | 0.3 | 6.1 | -2.2
c1ccc2c(c1)OCC(c1nnc3sc(-c4ccc5c(c4)OCO5)nn13)O2 (centres undefined) | 83.7* | 0.3 | 65.3* | 0.2 | -7.3 | -0.7
CCCSc1nnc2n(Cc3ccccc3)c(=O)c3c4c(sc3n12)CCC4 | -17.5 | 1.2 | -20.4 | 1.2 | 1.7 | ·
COc1ccc(OC)c(-n2cnnn2)c1 | -4.9 | 1 | -4.3 | 1 | 18.9 | -1.6
CC(NC(=O)c1ccc(CS(=O)(=O)c2ccc(Cl)cc2)o1)c1ccc2c(c1)OCCO2 (centres undefined) | 73.7* | 0.5 | 49.6 | 0.3 | 20.5 | -2.4
CC(C)(C)NC(=O)c1ccnc(C(C)(C)C)c1 | -3.0 | 0.5 | 52.3* | 1 | -7.3 | -0.1
Cc1cc(C(F)F)n2ncc(C(=O)N3CCc4ccccc4C3)c2n1 | -90.7 | 0.2 | 84.5* | 1.9 | 15.0 | -0.1
CC1(C)Cc2ccccc2-c2nc(NCCCO)n(-c3ccccc3)c(=O)c21 | 4.9 | 0.8 | 17.9 | 1 | 22.2 | -3.0
O=C1c2ccccc2C(=O)N1CCc1csc(-c2cccc(Cl)c2)n1 | 1.8 | 0 | 99.0* | 1 | · | 0.3
COC(=O)c1ccc(COc2ccccc2/C=C(\C#N)C(=O)Nc2c(C)cc(C)cc2C)cc1 | · | · | · | · | · | -4.0
Cc1ccc(-c2ccc(/C=C3\C(=O)ON=C3c3ccccc3)o2)c([N+](=O)[O-])c1 | 100.4* | 0.8 | 24.2 | 0 | · | -2.4
O=C(c1cccs1)N1CCCC1 | · | · | · | · | 0.4 | -2.2
Cc1noc(C)c1S(=O)(=O)Nc1ccc(C(=O)NC2CCCCC2)cc1 | 18.6 | 1 | 2.6 | 0.8 | · | 1.6
Cc1ccc(N(C(=O)Cn2nnc3ccccc32)C(C(=O)NC2CCCCC2)c2cn(C)nc2C)cc1 (centres undefined) | 11.7 | 0.3 | 66.6* | 0.9 | 18.6 | -1.6
O=C(CSc1nc2ccccc2o1)Nc1nncs1 | 55.4* | 0.7 | 33.2 | 0.4 | · | -3.2
